OTUD3 block – inhibitors of human OTUD3 deubiquitinase; hit rate 0.7% among 47,000; inhibition, % at 25 µM; Q5T2D3; purified OTUD3, Ub-rhodamine fluorescence, 2 h
USP28 block – inhibitors of human USP28 deubiquitinase; inhibition, % at 25 µM; purified USP28, Ub-rhodamine cleavage fluorescence, 30 min; AID 1645857; hit rate 3% among 47,000; Q96RU2
USP17 inh – inhibitors of human USP17 deubiquitinase; purified USP17, Ub-rhodamine cleavage fluorescence, 3 h; inhibition, % at 50 µM; hit rate 6.5% among 47,000; AID 1645855
USP30 inh – human USP30 deubiquitinase inhibition; Q70CQ3; purified USP30, Ub-rhodamine cleavage fluorescence; inhibition, % at 25 µM; hit rate 5.3% among 47,000
Target sequence (Q70CQ3 whole entry, looked up): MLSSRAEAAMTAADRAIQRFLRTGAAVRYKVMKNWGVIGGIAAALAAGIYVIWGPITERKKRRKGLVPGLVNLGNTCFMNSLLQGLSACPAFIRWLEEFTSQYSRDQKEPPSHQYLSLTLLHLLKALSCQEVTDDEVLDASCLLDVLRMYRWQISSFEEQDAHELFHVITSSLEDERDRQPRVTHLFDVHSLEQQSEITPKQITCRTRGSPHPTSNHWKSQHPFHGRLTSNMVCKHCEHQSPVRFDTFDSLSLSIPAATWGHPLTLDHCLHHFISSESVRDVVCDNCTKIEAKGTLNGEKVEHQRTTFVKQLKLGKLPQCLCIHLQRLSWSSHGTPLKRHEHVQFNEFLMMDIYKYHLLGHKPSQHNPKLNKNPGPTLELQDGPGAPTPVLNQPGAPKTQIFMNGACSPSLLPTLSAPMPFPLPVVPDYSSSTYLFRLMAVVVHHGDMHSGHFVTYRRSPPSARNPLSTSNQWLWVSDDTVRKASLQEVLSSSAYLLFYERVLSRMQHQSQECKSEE
Numbers stand for hits; i = inactive; nt = no result given. Compounds with a hit are over-represented: about 11% of the library has one in this group of screens. Rule as the data show it: active = inhibition above about 30%; inactive = the rest.

SMILES | OTUD3 block | USP28 block | USP17 inh | USP30 inh
CCc1nnc2c(NC(=O)Cc3ccc(OC)c(Cl)c3)cccn12 | i | 47 | i | i
COc1ccc(NC(=O)c2sc3ncn(CC(=O)N4CCN(c5ccccn5)CC4)c(=O)c3c2C)cc1OC | i | i | i | i
COc1cc(-c2ccno2)ccc1S(=O)(=O)Nc1ccccc1Cl | i | 59.5 | i | i
CC(=O)Nc1cccc(C(=O)Nc2ccc(N3CCCC3=O)cc2)c1 | i | i | i | i
Clc1ccccc1Cn1c(C2CCCO2)nc2ccccc21 (centres undefined) | i | i | i | 31
O=C(Nc1ccc(F)cc1)Nc1ccc(NC(=O)c2ccccc2O)cc1 | i | i | 34 | i
COc1cccc(CNC(=O)C2Oc3ccccc3NC2=O)c1 (centres undefined) | i | i | i | i
COc1ccc(CN2C(=O)N[C@@H](CCC(=O)Nc3cccc(OC)c3)C2=O)cc1 | i | i | 44.7 | i
Cc1ccc(NC(=O)c2ccc(N3C(=O)C(C)CS3(=O)=O)cc2Cl)cc1C (centres undefined) | i | 39 | i | i
COC(=O)c1sc2cc([N+](=O)[O-])sc2c1NC(C)=O | i | i | i | i
COc1cc(NC(=O)CSc2nc3ncccc3o2)ccc1Cl | i | i | 47.3 | i
Cc1ccc(Cl)cc1NC(=O)c1ccn(COc2ccccc2F)n1 | i | 35 | i | i
O=C(COc1ccc(S(=O)(=O)N2CCOCC2)cc1)N1CCC(Cc2ccccc2)CC1 | i | 56.7 | i | i
O=C(CN1CC(c2nc(-c3ncccn3)no2)C1)Nc1ccc(F)c(Cl)c1 | i | i | i | i
O=c1c2cc([N+](=O)[O-])ccc2nc(CN2CCN(c3ccccn3)CC2)n1-c1ccccc1F | 30 | i | i | 61
CCOc1ccc(C(=O)Nc2cccc(-c3nc4ccccc4o3)c2)cc1Br | i | i | i | i
COc1ccccc1S(=O)(=O)N1CC[C@@H]2CN(C)[C@@H]2C1 | i | i | 56 | i
Cc1nc(-c2noc3ccc(C(=O)N4CCCC4)cc23)co1 | i | i | i | 30
COC(=O)Nc1cc2c(=O)c3ccccc3oc2nc1C(F)(F)F | i | i | i | i
CCNc1cc(C)nc(N2CCN(S(=O)(=O)c3ccc(-c4ccccc4)cc3)CC2)n1 | i | i | i | i
CCOC(=O)c1ccc(NC(=O)C2CCCN(S(=O)(=O)N3CCCCCC3)C2)cc1 (centres undefined) | i | i | 41 | i
COc1ccc(C(=O)NCCc2nnc3ccc(SCC(=O)NCc4ccc(F)cc4)nn23)cc1 | i | i | 46 | 52
CC(C)(C)n1ncc2c(=O)n(Cc3cccc([N+](=O)[O-])c3)cnc21 | i | 79 | i | i
CC(=O)c1ccc(N(C(C)C(=O)N2CCCCC2)S(=O)(=O)c2ccc(C)cc2)cc1 (centres undefined) | i | i | i | i
Cc1oc2ncnc(Oc3ccc(F)cc3)c2c1C | i | i | i | 41.2
SMILES | OTUD3 block | USP28 block | USP17 inh | USP30 inh
COc1ccc2c(C)c(CC(=O)N3CCN(c4ccccc4)CC3)c(=O)oc2c1 | i | i | i | i
O=C(c1cn(-c2cc(-c3nc(C4CC4)no3)ccn2)cn1)N1CCCC1 | i | i | i | i
CC(C)c1c(O)ccc2c1CCC1[C@@](C)(C=O)CCC[C@]21C (some centres undefined) | i | i | 35 | i
Cc1ccc(Cl)cc1NC(=O)CSc1nc2cn(C)nc2c(=O)n1CC1CC1 | 38 | i | 68 | 54
O=C(Cn1c(=O)n(Cc2ccccc2)c(=O)c2cc(Cl)ccc21)c1cccc(C(F)(F)F)c1 | i | i | i | i
O=c1[nH]c(C2CCN(S(=O)(=O)c3ccc(S(=O)(=O)NC4CC4)cc3)CC2)nc2c1nnn2Cc1ccc(F)cc1 | i | i | nt | 42
COCCNc1nc2c(-c3cccc(C(F)(F)F)c3)nnn2c2ccccc12 | i | i | i | 32
CCOc1ccc2[nH]c(=O)c(-c3nc4ccc(C)cn4c3NC3CCCCC3)cc2c1 | i | i | i | i
Cc1ccc(-c2onc3ccc(C(=O)NC4CCN(Cc5ccccc5)CC4)cc23)cc1 | i | i | i | i
COCc1ccc(C(=O)N[C@H](C)c2nc3cc(-c4ccc(OC)cc4)ncn3n2)cc1 | i | i | i | i
COc1ccccc1OCCNC(=O)c1cc(C2CC2)nc2c1cnn2C(C)C | i | 61 | i | i
O=C(Oc1ccc(-n2cnnn2)cc1)c1ccccc1Br | i | i | 33.4 | i
Cc1ccc(-n2cc(C(=O)N3CCc4ccccc4C3)nn2)cc1 | i | i | i | i
